Autofluor counter – flagged as autofluorescent in microsphere protease counterscreen | compound autofluorescence counterscreen, microsphere flow cytometry; active compounds read high | fluorescence intensity (no concentration beside the values) | hit rate 3.1% among 360,000; in the data active = fluorescence intensity above about 16000; inconclusive = no clear call, values can overlap the other calls
Anthrax LF inh2 – Bacillus anthracis LF protease inhibitors, primary screen, biochemical, multiplex microsphere, MLPCN library | multiplex microsphere protease cleavage assay | hit rate 0.12% among 360,000 | Lethal factor (Bacillus anthracis), P15917 | inhibition, % at 10 µM; also: plate controls were buffer without enzyme for full effect and enzyme alone for no effect
Target sequence (P15917 whole entry, looked up): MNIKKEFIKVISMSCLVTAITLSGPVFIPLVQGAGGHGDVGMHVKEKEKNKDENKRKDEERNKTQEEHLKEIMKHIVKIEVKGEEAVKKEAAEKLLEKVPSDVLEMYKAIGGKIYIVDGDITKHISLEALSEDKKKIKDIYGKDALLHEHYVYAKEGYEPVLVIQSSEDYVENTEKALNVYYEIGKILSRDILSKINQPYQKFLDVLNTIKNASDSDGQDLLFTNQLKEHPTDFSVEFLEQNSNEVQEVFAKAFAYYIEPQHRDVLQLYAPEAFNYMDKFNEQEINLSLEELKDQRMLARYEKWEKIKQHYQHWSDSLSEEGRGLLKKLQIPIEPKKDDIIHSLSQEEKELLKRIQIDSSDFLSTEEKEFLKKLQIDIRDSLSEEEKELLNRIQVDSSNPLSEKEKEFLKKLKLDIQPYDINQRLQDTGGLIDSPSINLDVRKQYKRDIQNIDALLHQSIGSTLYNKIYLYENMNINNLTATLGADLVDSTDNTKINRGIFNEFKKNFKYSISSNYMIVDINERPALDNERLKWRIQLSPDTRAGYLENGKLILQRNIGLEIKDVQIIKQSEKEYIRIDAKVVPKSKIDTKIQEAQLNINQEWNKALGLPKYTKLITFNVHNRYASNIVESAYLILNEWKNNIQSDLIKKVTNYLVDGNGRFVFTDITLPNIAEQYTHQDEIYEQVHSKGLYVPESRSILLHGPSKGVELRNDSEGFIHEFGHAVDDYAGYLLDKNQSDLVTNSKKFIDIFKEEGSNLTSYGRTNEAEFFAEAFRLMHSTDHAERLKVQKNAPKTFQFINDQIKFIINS
BoNT-F LC inh – BoNT/F light chain protease inhibitors, primary screen, biochemical, flow cytometry, MLPCN library; Multiplex microsphere protease cleavage assay; AID 588497, 2011; inhibition, % at 10 µM; hit rate 0.22% among 360,000; in the data active = inhibition above about 35%, passing the limit was not always enough; inconclusive = no clear call, values can overlap the other calls; also: plate controls were buffer without enzyme for full effect and enzyme alone for no effect
BoNT A protease – BoNT/A light chain protease inhibitors, primary screen, biochemical, flow cytometry, MLPCN library. hit rate 0.17% among 360,000. multiplex microsphere protease substrate cleavage. inhibition, % at 10 µM. Botulinum neurotoxin type A light chain protease (Clostridium botulinum A str. ATCC 3502); also: plate controls were buffer without enzyme for full effect and enzyme alone for no effect
The depositor's hits bear a star; ? = inconclusive. An excerpt weighted towards active compounds, which were near 3.5% of everything screened. Rule as the data show it, unless noted: active = inhibition above about 30%; inconclusive = no clear call, values can overlap the other calls; inactive = below that.

SMILES	Autofluor counter	Anthrax LF inh2	BoNT-F LC inh	BoNT A protease
CC1(C(=O)O)CCC(C(=O)Nc2ccc3ccccc3c2)C1(C)C (stereo not drawn)	22940*	1.8	-0.5	0.8
Cc1noc(C)c1COc1ccccc1C(=O)NC1CCC(C)CC1 (stereo not drawn)	4198	6.9	-0.5	3.3
CCOC(=O)CSc1nc2c(c(-c3ccc(C)o3)c1C#N)CCCC2	23315*	0.2	-2.4	0.2
COc1cc2c(cc1NC(=O)COc1ccccc1OC)oc1ccccc12	20273*	-1.0	0.0	1.0
O=C(NC1CSCC1OC(=O)c1ccccc1)c1ccccc1 (stereo not drawn)	5241	-7.9	2.6	-0.8
O=C(O)c1cccc2c1Cc1cc(Cl)ccc1-2	4409	5.8	1.9	-0.6
CCOC(=O)c1sc2ncnc(Nc3cccc(C(=O)O)c3)c2c1C	3957	-12.1	14.3	-2.0
CCN(CCO)c1ccc(NC(=S)Nc2cccc(S(=O)(=O)N(C)C)c2)cc1	3578	1.1	-6.8	-1.3
CCOC(=O)c1noc(C)c1C(=O)Nc1nc(C)cc(C)n1	4326	-0.2	0.0	-0.5
COc1ccc(Cn2c(SCc3cc(C)ccc3C)nc3cc(OC)c(OC)cc3c2=N)cc1	9830	-9.7	-9.6	0.1
CCN(C(=O)c1cccs1)c1nc(-c2ccc(OC)cc2)cs1	4143	-2.9	-0.8	0.0
CC(C(=O)N1CCN(Cc2ccc3c(c2)OCO3)CC1)n1cc([N+](=O)[O-])cn1 (stereo not drawn)	4026	-4.5	-9.0	-1.0
Cc1ccc2[nH]c(=O)c(CN(CC3CCCO3)S(=O)(=O)c3cccc4nsnc34)cc2c1 (stereo not drawn)	9718	-1.0	7.1	0.7
C=CCNC(=O)COc1ccc(Br)cc1Cl	20768*	-10.1	6.2	3.7
CN(CCc1ccccc1)C(C(=O)Nc1ccc2c(c1)OCCO2)C1CC1 (stereo not drawn)	4407	3.5	2.2	-0.6
O=C(CNC(=O)c1ccco1)OCc1c(F)cccc1Cl	20975*	-1.5	4.1	?
CCOC(=O)COc1ccc(S(=O)(=O)Nc2cccc(SC)c2)cc1	21447*	-0.4	-4.7	-2.6
CCCOc1ccccc1N1C(=O)CC(N2CCOCC2)C1=O (stereo not drawn)	23760*	-2.7	-4.1	-0.5
CCOC(=O)c1cnn(CCOC(=O)c2cccs2)c1NC(=O)c1cccs1	22411*	0.4	2.6	1.4
CCN(CC)S(=O)(=O)c1ccc(OC)c(NC(=O)/C=C/c2ccco2)c1	5086	-3.6	34.7*	3.8
Cc1nc2ncnn2c(C)c1CCC(=O)NCc1ccccc1	20501*	-1.1	-5.1	-2.3
CCc1nnc(NC(=O)CSc2nnc(-c3ccco3)n2CC)s1	22759*	1.5	0.5	-1.8
Cc1cc(C)nc(SC(C)C(=O)Nc2ccc(S(N)(=O)=O)cc2)n1 (stereo not drawn)	21604*	1.1	1.9	?
CCN(CC)C(=O)Oc1ccccc1NC(C)=O	20729*	-0.5	-3.7	?
Cc1onc(-c2ccccc2Cl)c1C(=O)NC(=S)Nc1ccc(C(C)C)cc1	5275	-6.4	-3.7	0.4
SMILES	Autofluor counter	Anthrax LF inh2	BoNT-F LC inh	BoNT A protease
CC(NC(=O)c1cc(S(=O)(=O)N(C)C)ccc1Cl)c1ccc(-n2ccnc2)cc1 (stereo not drawn)	5497	-0.2	8.2	1.9
C#CC(C)OCC1CNC(=S)O1 (stereo not drawn)	3388	0.3	4.3	-0.5
O=C(NCCCc1ccccc1)C1CC(=O)N(c2ccc3c(c2)OCCO3)C1 (stereo not drawn)	20162*	-1.5	2.3	?
COc1cccc(CN2CC(C(=O)NCCN3CCOC3=O)CCC2=O)c1 (stereo not drawn)	5575	0.4	6.9	0.5
C#CCn1c(S(=O)(=O)Cc2ccc(F)cc2)nc(-c2ccccc2)c1-c1ccccc1	16327*	-4.6	-3.6	-0.1
c1ccc(Nc2nc(N3CCCCC3)nc(N3CCCCC3)n2)cc1	4303	1.7	8.9	0.2
Cc1nc2scc(-c3cccs3)c2c(=O)[nH]1	25937*	-1.3	-6.9	-4.2
Cc1nc(CNC(=O)CC2C(=O)NCCN2Cc2ccc(F)cc2)cs1 (stereo not drawn)	?	7.1	-0.7	3.7
CCOC(=O)NC(CC(=O)O)c1ccc(OC)c(OC)c1 (stereo not drawn)	16400*	0.4	-1.1	-0.1
CC1(C(=O)O)COC(c2ccc([N+](=O)[O-])cc2)OC1 (stereo not drawn)	16243*	-0.8	-0.4	0.4
CCCCOC(=O)Nc1cccc(C(C)=O)c1	16653*	-3.4	-1.8	0.1

Compound activity deposited in PubChem BioAssay by NMMLSC.
